Experimental findings from the supplement of paper PMC6411743 are described below.

What all share (assay): NP40-soluble protein abundance relative to vehicle (solubility fold change) (ratio); higher = more soluble protein in presence of AMP-PNP
One test addresses T1, DDX49 (UniProt Q9Y6V7).
T1 sequence (whole entry): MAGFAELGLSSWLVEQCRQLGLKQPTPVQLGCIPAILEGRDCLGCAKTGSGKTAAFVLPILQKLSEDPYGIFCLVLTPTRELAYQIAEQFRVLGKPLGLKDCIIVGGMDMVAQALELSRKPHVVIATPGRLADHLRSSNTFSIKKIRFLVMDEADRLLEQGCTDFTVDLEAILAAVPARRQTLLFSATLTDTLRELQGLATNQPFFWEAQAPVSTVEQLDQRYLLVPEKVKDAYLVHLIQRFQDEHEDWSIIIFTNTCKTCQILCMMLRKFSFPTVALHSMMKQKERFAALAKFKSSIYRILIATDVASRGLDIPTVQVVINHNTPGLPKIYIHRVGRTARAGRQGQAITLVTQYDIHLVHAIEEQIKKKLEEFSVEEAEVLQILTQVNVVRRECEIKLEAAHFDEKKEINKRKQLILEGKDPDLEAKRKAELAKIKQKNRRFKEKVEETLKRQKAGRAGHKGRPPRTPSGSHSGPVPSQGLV
The gist of the method:
(§1)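 Jurkat crude lysate (Dounce-homogenised) was treated with eight concentrations from 0.1 to 10 mM for 10 min at room temperature, then 3 min at 37 °C. It was solubilised with 0.8% NP40 and benzonase (60 min, 4 °C) and ultracentrifuged, and the supernatant was TMT-labelled for LC-MS/MS. Intensities were vsn-normalised, and the value is the fold change against the NP40-processed vehicle per replicate, from three independent experiments.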

A further test concerns the target T2, MAD1L1 (UniProt Q9Y6D9).
T2 sequence (whole entry): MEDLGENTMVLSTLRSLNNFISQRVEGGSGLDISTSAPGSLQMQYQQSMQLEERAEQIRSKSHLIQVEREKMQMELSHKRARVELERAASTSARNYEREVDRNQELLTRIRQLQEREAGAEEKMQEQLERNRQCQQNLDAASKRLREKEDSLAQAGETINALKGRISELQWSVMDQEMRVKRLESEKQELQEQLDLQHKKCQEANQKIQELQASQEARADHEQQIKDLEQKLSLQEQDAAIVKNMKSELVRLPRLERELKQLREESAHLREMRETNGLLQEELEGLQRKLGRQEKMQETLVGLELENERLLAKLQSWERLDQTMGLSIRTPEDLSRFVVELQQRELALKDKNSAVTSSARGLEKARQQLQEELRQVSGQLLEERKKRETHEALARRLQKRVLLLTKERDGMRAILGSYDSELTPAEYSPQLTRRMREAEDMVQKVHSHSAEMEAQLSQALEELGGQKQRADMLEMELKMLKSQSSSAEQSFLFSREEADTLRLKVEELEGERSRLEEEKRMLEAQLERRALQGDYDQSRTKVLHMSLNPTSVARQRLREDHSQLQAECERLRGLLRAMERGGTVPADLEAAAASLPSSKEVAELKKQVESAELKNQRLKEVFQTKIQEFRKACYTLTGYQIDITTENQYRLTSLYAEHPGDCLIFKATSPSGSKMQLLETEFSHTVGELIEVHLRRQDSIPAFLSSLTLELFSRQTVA
The gist of the method:
as §1

The target of the next test is T3, OAS3 (UniProt Q9Y6K5).
T3 sequence (whole entry): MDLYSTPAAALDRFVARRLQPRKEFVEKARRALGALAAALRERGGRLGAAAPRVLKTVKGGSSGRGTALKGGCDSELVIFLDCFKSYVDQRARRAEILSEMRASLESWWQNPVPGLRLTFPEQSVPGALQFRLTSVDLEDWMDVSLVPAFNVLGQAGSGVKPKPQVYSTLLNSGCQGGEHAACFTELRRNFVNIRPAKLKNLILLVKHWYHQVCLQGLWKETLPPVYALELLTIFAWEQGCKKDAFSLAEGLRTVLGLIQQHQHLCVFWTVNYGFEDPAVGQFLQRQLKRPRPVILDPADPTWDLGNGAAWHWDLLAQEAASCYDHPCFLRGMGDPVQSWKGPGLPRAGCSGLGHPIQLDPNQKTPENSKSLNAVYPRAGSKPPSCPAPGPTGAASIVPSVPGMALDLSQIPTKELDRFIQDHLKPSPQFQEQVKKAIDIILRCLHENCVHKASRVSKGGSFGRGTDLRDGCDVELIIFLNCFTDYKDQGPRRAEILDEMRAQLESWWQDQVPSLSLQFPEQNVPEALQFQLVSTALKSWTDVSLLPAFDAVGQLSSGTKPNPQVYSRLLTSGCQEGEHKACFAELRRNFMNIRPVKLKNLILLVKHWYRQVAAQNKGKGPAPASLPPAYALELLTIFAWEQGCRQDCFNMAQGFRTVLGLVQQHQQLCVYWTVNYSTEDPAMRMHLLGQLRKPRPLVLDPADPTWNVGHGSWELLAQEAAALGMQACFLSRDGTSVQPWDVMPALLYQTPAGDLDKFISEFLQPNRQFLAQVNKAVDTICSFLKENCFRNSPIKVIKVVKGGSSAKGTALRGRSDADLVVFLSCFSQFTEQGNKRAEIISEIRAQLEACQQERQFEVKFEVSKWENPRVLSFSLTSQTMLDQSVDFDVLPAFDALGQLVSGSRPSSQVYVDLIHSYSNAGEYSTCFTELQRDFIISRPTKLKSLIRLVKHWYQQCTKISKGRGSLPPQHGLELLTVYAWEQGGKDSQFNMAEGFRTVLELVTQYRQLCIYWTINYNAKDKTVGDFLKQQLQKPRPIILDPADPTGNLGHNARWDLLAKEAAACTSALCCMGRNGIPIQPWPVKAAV
The gist of the method: as §1

In the next test the target is S4R3R2 (UniProt Q9NXR5). The gist of the method:
as §1

± gives the standard deviation of the averaged measurements. Of roughly 6,200 targets only a part is listed; those with the largest changes were picked by preference.

Chain of S4R3R2 (Q9NXR5 whole entry, one chain of several): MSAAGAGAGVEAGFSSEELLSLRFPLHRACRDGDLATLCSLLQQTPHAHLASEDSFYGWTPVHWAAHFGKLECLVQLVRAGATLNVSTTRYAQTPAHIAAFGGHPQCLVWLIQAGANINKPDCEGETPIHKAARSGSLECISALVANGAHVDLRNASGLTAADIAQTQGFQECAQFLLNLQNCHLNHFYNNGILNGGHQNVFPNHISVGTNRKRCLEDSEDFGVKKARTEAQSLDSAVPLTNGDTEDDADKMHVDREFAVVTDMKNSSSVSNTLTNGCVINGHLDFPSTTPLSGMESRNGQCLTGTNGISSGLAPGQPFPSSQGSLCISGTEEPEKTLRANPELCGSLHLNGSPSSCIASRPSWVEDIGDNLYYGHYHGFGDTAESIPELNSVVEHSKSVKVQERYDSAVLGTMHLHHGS

`Nc1ncnc2c1ncn2[C@@H]1O[C@H](COP(=O)(O)OP(=O)(O)NP(=O)(O)O)[C@@H](O)[C@H]1O` [adenylyl imidodiphosphate]: the NP40-soluble protein abundance with DDX49 (concentration: 1mM) came out at 1.09 ± 0.076; with DDX49 (concentration: 2mM) it was 1.13 ± 0.092; with DDX49 (concentration: 4mM) it was 1.15 ± 0.12; with DDX49 (concentration: 6mM), 1.13 ± 0.1; in the test with DDX49 (concentration: 8mM), 1.15 ± 0.12; with DDX49 (concentration: 10mM), 1.24 ± 0.21. For the same molecule, the NP40-soluble protein abundance worked out at 1.02 ± 0.028 with MAD1L1 (concentration: 1mM); 1.03 ± 0.039 with MAD1L1 (concentration: 2mM); 1.02 ± 0.047 with MAD1L1 (concentration: 4mM); 0.986 ± 0.021 with MAD1L1 (concentration: 6mM); 0.983 ± 0.046 with MAD1L1 (concentration: 8mM); 1 ± 0.057 in the test with MAD1L1 (concentration: 10mM). Further, the NP40-soluble protein abundance with OAS3 (concentration: 1mM) was determined as 1.01 ± 0.012; with OAS3 (concentration: 2mM), 1.02 ± 0.04; in the test with OAS3 (concentration: 4mM), 1.02 ± 0.032; with OAS3 (concentration: 6mM), 0.998 ± 0.033; in the test with OAS3 (concentration: 8mM), 1.02 ± 0.043; with OAS3 (concentration: 10mM), 0.998 ± 0.018. Also, the NP40-soluble protein abundance in the test with S4R3R2 (concentration: 1mM) came out at 1.04 ± 0.031; with S4R3R2 (concentration: 2mM) it was 1.05 ± 0.063; with S4R3R2 (concentration: 4mM), 1.02 ± 0.027; with S4R3R2 (concentration: 6mM) it was 1.01 ± 0.041; in the test with S4R3R2 (concentration: 8mM), 0.983 ± 0.011; with S4R3R2 (concentration: 10mM), 0.983 ± 0.022.
